We go through 13 molecules from PubChem BioAssay (NCI).

Among the test systems are DU-145 prostate; K-562 leukemia; MALME-3M melanoma; MDA-MB-231 breast; RXF 393 renal; SF-268 CNS; SF-295 CNS; SF-539 CNS; UACC-257 melanoma; M14 melanoma.
Common to all, as to assay: NCI-60 one-dose screen, 48 h (100 = growth as untreated, 0 = no growth, -100 = all killed)
Common to all, as to details: 10 µM

This is part of a sample that, as a whole, favours compounds with a hit. Of some 83,000 tested, about 20% had one in any assay.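 Percent growth is the endpoint: 0 to 100 indicates growth inhibition (40 means 60% inhibition), 0 means no net growth, and negative values indicate cell death.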 Values without a mark were called inactive. Calls of active or inactive are those of the source. Rule for the calls: active = growth percent below 10; inactive = the rest.

Regarding `C[N+]1(CC2CO2)CCCCCC1` (stereo not given), the growth with DU-145 prostate was 107%; in the assay on K-562 leukemia it was 119%; in the assay with MALME-3M melanoma, 95.8%; in the assay with MDA-MB-231 breast, 116%; with RXF 393 renal, 103%; in the assay with SF-268 CNS, 104%. Moreover, the growth in the assay on SF-295 CNS was 103%; in the assay on SF-539 CNS it was 95.8%; in the assay with UACC-257 melanoma, 99.4%; in the assay with M14 melanoma it was 106%.
As to `COc1ccc(-c2nc(-c3nc4ccc(C)cc4[nH]3)c3ccccn23)cc1`, the growth in the assay on DU-145 prostate was 52.2%; in the assay on K-562 leukemia, 20.4%; in the assay with MALME-3M melanoma, 85.3%; in the assay on MDA-MB-231 breast, 32.9%; in the assay with RXF 393 renal, 66.5%; with SF-268 CNS it was 45%. For the same molecule, the growth in the assay with SF-295 CNS was 8.6% (active); in the assay with SF-539 CNS it was 82.4%; in the assay with UACC-257 melanoma it was 57.6%; with M14 melanoma, 46.5%.
Take `COc1ccc(C2C=C(c3ccc(Cl)c(Cl)c3)N=C3SC(C)=CN32)cc1OC` (stereo not given): the growth was 83.6% with DU-145 prostate; 59.5% with K-562 leukemia; 87.3% in the assay on MALME-3M melanoma; 46.1% in the assay on MDA-MB-231 breast; 66.4% with RXF 393 renal; 63.2% with SF-268 CNS. The growth with SF-295 CNS is 42.5%; with SF-539 CNS, 90.7%; with UACC-257 melanoma it was 79.7%; in the assay on M14 melanoma, 71%.
For `NC1CCC(Nc2nc(NCc3cc(Cl)ccc3O)c3ncn(C4CCCC4)c3n2)CC1` (stereo not given), the growth is 0.994% (active) in the assay with DU-145 prostate; -23.3% (active) in the assay with K-562 leukemia; -65.5% (active) in the assay on MALME-3M melanoma; -16.7% (active) with MDA-MB-231 breast; -58.9% (active) in the assay with RXF 393 renal; -23.1% (active) in the assay on SF-268 CNS. For the same molecule, the growth was -5.72% (active) in the assay with SF-295 CNS, -62.4% (active) with SF-539 CNS, -58.9% (active) in the assay on UACC-257 melanoma and -71.6% (active) in the assay on M14 melanoma.
As to `Nc1cc(O)cc(O)c1`, the growth is 103% in the assay on DU-145 prostate; 99.5% with K-562 leukemia; 97.5% with MALME-3M melanoma; 93.9% with MDA-MB-231 breast; 120% with RXF 393 renal; 100% with SF-268 CNS. Further, the growth with SF-295 CNS was 94.9%; in the assay on SF-539 CNS, 92.1%; in the assay on UACC-257 melanoma it was 108%; in the assay with M14 melanoma it was 100%.
With `COc1ccc(-c2csc(NC(=O)CO[N+](=O)[O-])n2)cc1`, the growth in the assay on DU-145 prostate is 106%; with K-562 leukemia, 96.8%; in the assay with MALME-3M melanoma, 102%; with MDA-MB-231 breast, 102%; with RXF 393 renal, 125%; in the assay on SF-268 CNS, 99.5%. For the same molecule, the growth in the assay on SF-295 CNS was 101%; in the assay on SF-539 CNS, 98.7%; in the assay with UACC-257 melanoma, 63%; with M14 melanoma, 102%.
`N#Cc1cnc2ccc(NCc3cnc[nH]3)cc2c1Nc1ccc(F)c(Cl)c1`: the growth in the assay with DU-145 prostate is 39.5%; with K-562 leukemia, 66.8%; in the assay with MALME-3M melanoma, 110%; in the assay on MDA-MB-231 breast, 78%; in the assay with RXF 393 renal, 52.8%; in the assay on SF-268 CNS, 63.2%. Further, the growth with SF-295 CNS is 94.4%; in the assay on SF-539 CNS it was 92.1%; in the assay with UACC-257 melanoma, 84.3%; in the assay with M14 melanoma, 72.1%.
Consider `CCCCCCCCCCCC(c1ccccc1)N(C)C` (stereo not given), for which the growth with DU-145 prostate is 104%; in the assay on K-562 leukemia, 78.9%; with MALME-3M melanoma, 107%; in the assay on MDA-MB-231 breast, 76.7%; with RXF 393 renal, 92.5%; in the assay with SF-268 CNS, 111%. Further, the growth in the assay on SF-295 CNS was 97.9%; in the assay with SF-539 CNS it was 103%; with UACC-257 melanoma, 103%; with M14 melanoma, 104%.
Regarding `O=c1oc2cc(OS(=O)(=O)C3CC3)ccc2c2c1CCCCCC2`, the growth in the assay with DU-145 prostate is 91.4%; in the assay with K-562 leukemia it was 51.2%; in the assay with MALME-3M melanoma, 95.3%; in the assay on MDA-MB-231 breast it was 78.3%; in the assay on RXF 393 renal it was 88.3%; with SF-268 CNS it was 94.4%. Also, the growth was 75.3% in the assay with SF-295 CNS, 82.2% with SF-539 CNS, 92.8% with UACC-257 melanoma and 81.4% in the assay on M14 melanoma.
Consider `Nc1ccn([C@@H]2O[C@H](COP(=O)(O)O[C@@H]3C[C@H](n4cc(F)c(=O)[nH]c4=O)O[C@@H]3COP(=O)(O)O[C@@H]3C[C@H](n4cc(F)c(=O)[nH]c4=O)O[C@@H]3COP(=O)(O)O[C@@H]3C[C@H](n4cc(F)c(=O)[nH]c4=O)O[C@@H]3COP(=O)(O)O[C@@H]3C[C@H](n4cc(F)c(=O)[nH]c4=O)O[C@@H]3COP(=O)(O)O[C@@H]3C[C@H](n4cc(F)c(=O)[nH]c4=O)O[C@@H]3COP(=O)(O)O[C@@H]3C[C@H](n4cc(F)c(=O)[nH]c4=O)O[C@@H]3COP(=O)(O)O[C@@H]3C[C@H](n4cc(F)c(=O)[nH]c4=O)O[C@@H]3COP(=O)(O)O[C@@H]3C[C@H](n4cc(F)c(=O)[nH]c4=O)O[C@@H]3COP(=O)(O)O[C@@H]3C[C@H](n4cc(F)c(=O)[nH]c4=O)O[C@@H]3COP(=O)(O)O[C@@H]3C[C@H](n4cc(F)c(=O)[nH]c4=O)O[C@@H]3COP(=O)(O)OCCOCCOCCOCCOCCOCCO)[C@H](O)C2O)c(=O)n1` (stereo not given in full), for which the growth in the assay on DU-145 prostate is 41.6%; in the assay on K-562 leukemia, 53.8%; with MALME-3M melanoma, 64%; in the assay on MDA-MB-231 breast it was 91.4%; in the assay with RXF 393 renal, 63.9%; with SF-268 CNS, 36.8%. Moreover, the growth in the assay with SF-295 CNS is 1.32% (active); in the assay on SF-539 CNS, 10.2%; with UACC-257 melanoma it was 44.7%; in the assay on M14 melanoma it was 9.25% (active).
For `Oc1cc(O)c(Br)cc1Br`, the growth was 107% in the assay on DU-145 prostate; 97.5% in the assay with K-562 leukemia; 120% in the assay on MALME-3M melanoma; 112% in the assay on MDA-MB-231 breast; 110% in the assay with RXF 393 renal; 100% in the assay with SF-268 CNS. For the same molecule, the growth was 98.7% with SF-295 CNS, 96.4% in the assay with SF-539 CNS, 102% in the assay on UACC-257 melanoma and 92.9% in the assay on M14 melanoma.
As for `COc1cccc2c1C(=O)c1c(O)c3c(c(O)c1C2=O)C[C@@](O)(C(=O)COC(=O)c1ccccc1)C[C@@H]3OC1CC(N)C(O)C(C)O1` (stereo not given in full), the growth is -87.6% (active) in the assay with DU-145 prostate; -73.7% (active) with K-562 leukemia; -88.4% (active) in the assay on MALME-3M melanoma; -82% (active) in the assay on MDA-MB-231 breast; -80.3% (active) with RXF 393 renal; -65.6% (active) in the assay on SF-268 CNS. In addition, the growth in the assay with SF-295 CNS was -91.2% (active); in the assay on SF-539 CNS it was -94.7% (active); with UACC-257 melanoma, -91.3% (active); in the assay on M14 melanoma, -69.9% (active).
For the molecule `Cc1ncc([N+](=O)[O-])n1CCOc1ccc(C(=O)/C=C/c2ccc(C(F)(F)F)cc2)cc1`, the growth with DU-145 prostate is 56.4%; with K-562 leukemia, 14%; in the assay on MALME-3M melanoma, 81.8%; in the assay on MDA-MB-231 breast it was 82.9%; in the assay on RXF 393 renal, 64.1%; in the assay on SF-268 CNS it was 77.4%. Besides, the growth in the assay on SF-295 CNS was 73.8%; with SF-539 CNS, 57.5%; in the assay on UACC-257 melanoma, 82.9%; in the assay with M14 melanoma, 79.7%.
